# An excerpt weighted towards active compounds, which were near 1.4% of everything screened.
# AmpC no deterg: qHTS Inhibitors of AmpC Beta-Lactamase (assay without detergent) | P00811 | AmpC nitrocefin hydrolysis, absorbance 480 nm, 0.0001% Triton | Potency, µM (highest dose often 57.1 µM), actives largely listed as inhibitors | 330,000 tested, 0.52% active | AID 485341, 2010; note: nearly all actives have a fitted effect of over 20% in size
# Target sequence (P00811 whole entry, looked up): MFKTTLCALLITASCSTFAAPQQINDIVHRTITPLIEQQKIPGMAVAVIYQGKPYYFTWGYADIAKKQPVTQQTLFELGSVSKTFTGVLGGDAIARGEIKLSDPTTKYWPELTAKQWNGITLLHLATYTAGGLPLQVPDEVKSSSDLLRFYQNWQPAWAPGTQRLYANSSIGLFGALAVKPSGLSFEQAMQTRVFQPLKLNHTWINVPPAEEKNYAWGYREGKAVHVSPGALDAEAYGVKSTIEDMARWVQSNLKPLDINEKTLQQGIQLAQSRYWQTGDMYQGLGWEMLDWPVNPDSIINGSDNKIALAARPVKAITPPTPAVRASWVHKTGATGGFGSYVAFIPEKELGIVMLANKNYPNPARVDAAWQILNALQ
#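 AmpC (5.3 nM in the dispensed reagent) in 20 mM phosphate pH 7.0 with 0.01% (detergent screen) or 0.0001% Triton X-100 was preincubated with compounds for 15 min at room temperature. Nitrocefin was then added from an 800 uM solution, and hydrolysis was followed at 480 nm.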
# Giardia FBPA inh: qHTS Assay for Inhibitors of Fructose-1,6-bisphosphate Aldolase from Giardia Lamblia | A8B2U2 | 290,000 tested, 0.71% active | purified Giardia FBPA | Potency, µM (highest dose often 59.6 µM), most hits filed as inhibitors; note: nearly all actives have a fitted effect of over 55% in size
#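 40 nM FBPA preincubated 10 min at RT with compound (up to 57.5 uM final), then substrate plus GAPDH/TPI/NAD/arsenate coupling and diaphorase/resazurin added. Fluorescence read after 20 min at RT, 525/598 nm.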
# AmpC detergent: qHTS Inhibitors of AmpC Beta-Lactamase (assay with detergent); AmpC hydrolysis of nitrocefin, absorbance 480 nm, 0.01% Triton; Potency, µM (titrated, usually from 114 µM), hits mostly inhibitors; 370,000 tested, 0.041% active; AID 485294, 2010; note: nearly all actives have a fitted effect of over 25% in size
#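 20 mM phosphate pH 7.0 + 0.01% (detergent screen) or 0.0001% Triton X-100; 5.3 nM AmpC reagent; cpd preinc 15 min RT; nitrocefin (800 uM stock) to start; A480 q20 s × 4 min; Activity was normalised to no-enzyme and no-compound control wells.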
# SARS PLpro yeast: qHTS of Yeast-based Assay for SARS-CoV PLP. 330,000 tested, 0.19% active. Potency, µM (top dose mostly 32.9 µM), hits mostly activators. S. cerevisiae expressing SARS-CoV PLpro, growth rescue; calls by dose curve; note: nearly all actives have a fitted effect of over 55% in size
# NS1 inh: qHTS Assay for Inhibitors of Influenza NS1 Protein Function; Potency, µM (highest dose often 46.1 µM); 270,000 tested, 0.4% active; AID 2326, 2010; calls by dose curve; note: actives are rising curves; nearly all actives have a fitted effect of over 50% in size
#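 S. cerevisiae expressing influenza A NS1, grown in glucose, washed, then diluted 1:100 into pH 6.0 -URA galactose medium with 23 nl compound. Growth recovery read as OD600; NS1-free strain serves as control.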
# Hits are given with their value; i = inactive; ? = inconclusive; nt = no result shown. Unless noted, calls come from the whole dose curve; as a rule, active = well fitted curve in the direction sought with a large enough effect; inconclusive = small, poorly fitted or top-dose-only effect, or another doubt; inactive = no such curve, though single readings can be large; an effect the other way counts as inactive or inconclusive.
SMILES,AmpC no deterg,Giardia FBPA inh,AmpC detergent,SARS PLpro yeast,NS1 inh
Cc1ccc(NC(=O)C(OC(=O)c2ccc(O)cc2)c2ccccc2)cc1Cl (stereo not given),7.1µM,i,i,i,i
Cc1c(NC(=O)COC(=O)c2ccc(O)cc2)c(=O)n(-c2ccccc2)n1C,i,nt,i,i,nt
CC(Nc1oc(-c2ccccc2)nc1-c1cccc2ccccc12)c1ccccc1 (stereo not given),nt,i,nt,nt,nt
O=C(CSc1c2c(nc3cc(Cl)ccc13)CCCC2)NCc1ccccc1Cl,nt,nt,i,nt,nt
COc1cccc(N2CC(C(=O)Nc3nnc(SCC(=O)c4ccccc4)s3)CC2=O)c1 (stereo not given),i,i,?,i,i
CCOc1ccc(C(=O)NC(=S)Nc2ccccn2)cc1[N+](=O)[O-],i,?,i,i,i
CN(C)c1ccc(C(=C2C=CC(=[N+](C)C)C=C2)c2ccc(N(C)C)cc2)cc1,nt,15.8µM,nt,nt,nt
Cc1cc(C(=O)N2CCOCC2)n(-c2ccccc2)n1,i,i,i,i,i
CCOc1ccc(C2=NNC(c3cccnc3)=Nc3ccc(OC)cc32)cc1,i,i,i,i,i
CCOC(=O)c1ccc(N2C(=O)c3n[nH]c(-c4cccs4)c3C2c2cccc(O)c2)cc1 (stereo not given),nt,nt,i,nt,nt
Cc1nnc(Sc2cc(NCCCO)c([N+](=O)[O-])c3nonc23)s1,28µM,?,?,i,i
COc1ccc(/C(C)=N/NC(=O)c2ccc(NS(=O)(=O)c3cccs3)cc2)cc1,10µM,i,i,i,i
CCCC(=O)Nc1ccc(Cl)c(NC(=O)c2cccnc2)c1,0.159µM,i,i,i,i
COc1ccc(CC(=O)Nc2cccc(C(=O)O)c2C)cc1,4µM,i,i,i,?
CCOC(=O)C1(Cc2ccccc2)CCN(Cc2cc(=O)c3ccccc3[nH]2)CC1,i,i,i,i,i
Cc1c(Cl)cccc1NC(=S)NCc1cccn1C,i,i,i,i,i
Fc1ccc(Nc2ncnc3sc4c(c23)CCC4)cc1,0.316µM,i,i,i,i
Cc1cc(=O)[nH]c2c1c(-c1ccccc1)nn2C,i,i,i,i,i
COc1ccc(N=C2NC(=O)/C(=C/c3ccco3)S2)cc1,11µM,i,i,i,i
COc1cc(/C=C2\C(=O)NN(c3ccccc3)C2=O)ccc1OCC(N)=O,i,i,i,i,nt
Cc1cccc(NC(=O)CNC(=O)COc2ccc(-c3ccc(C#N)cc3)cc2)c1C,28.2µM,i,i,i,i
CCc1nnc(NC(=O)CC(CN(C)S(=O)(=O)c2ccccc2)c2ccccc2)s1 (stereo not given),40µM,i,?,i,i
Cc1cc(C(=O)N2CC(C)CC(C)C2)n(-c2ccccc2)n1 (stereo not given),8.9µM,i,?,i,i
C=CCOC(=O)CSCC(NC(=O)OC(C)(C)C)C(=O)OCC (stereo not given),i,i,i,i,i
O=C(O)C/C(=C\c1cccc(NC(=O)c2ccccc2Cl)c1)c1nc2ccccc2s1,16µM,i,i,i,i
SMILES,AmpC no deterg,Giardia FBPA inh,AmpC detergent,SARS PLpro yeast,NS1 inh
Cc1cccc(N=C2NC(=O)/C(=C/C=C/c3ccco3)S2)c1C,32µM,i,i,i,i
COc1ccccc1-c1c(C)nn2c(C)cc(C)nc12,10µM,i,?,i,i
CCOC(=O)c1c(/N=C/N(C)C)sc(/C=N/Nc2ccccc2)c1-c1ccccc1,16µM,i,i,i,i
CCN(CC)c1ccc2c(O)cc(=O)oc2c1,25.1µM,i,?,i,nt
COc1ccc(N2CCN(C(=O)Cc3nn(C)c(=O)c4ccccc34)CC2)cc1,i,i,?,i,i
O=C(CSc1cn(CCNC(=O)c2cccs2)c2ccccc12)NC1CCCC1,28µM,i,?,i,i
CN=C1N[C@H](c2ccccc2)N(c2ccccc2)S1,nt,22µM,nt,nt,nt
CCC(=O)NC(C)C(c1cccs1)N1CCN(Cc2ccccc2)CC1 (stereo not given),45µM,i,?,i,i
c1ccc(-c2nnc(-c3ccccn3)nn2)nc1,nt,nt,nt,nt,i
Cc1ccc(-c2csc3nc[nH]c(=S)c23)cc1,i,i,i,?,i
O=C(CN1CCCN(Cc2ccccc2F)S1(=O)=O)Nc1ccc(F)c(Cl)c1,nt,nt,i,nt,nt
CCCCCC1CC1C(=O)N/N=C/c1ccc(N(C)C)cc1 (stereo not given),i,nt,i,i,i
CC(C)N1CCN(Cc2ccc(C#CC(C)(C)O)cc2)CC1CCO (stereo not given),i,i,i,i,i
CCOC(=O)c1c(/N=C/N(C)C)sc(/C=N/Nc2ccccc2)c1-c1ccccc1Cl,i,i,i,i,i
O=C(OCC(=O)C12CC3CC(CC(C3)C1)C2)c1ccc(O)cc1,i,nt,nt,i,nt
O=C1CCC/C(=N/NC(=O)c2cc(NS(=O)(=O)c3cccs3)cc(NS(=O)(=O)c3cccs3)c2)C1,11µM,i,i,i,i
COc1ccc2nc3cccc(OC)c3nc2c1,i,1.4µM,i,i,nt
NNC(=O)c1ccc2[nH]c3c(c2c1)CCCC3,25.1µM,i,i,i,nt
COC(=O)c1sccc1NC(=O)C1CCCCC1C(=O)O (stereo not given),i,i,i,i,i
CCc1cc(/C(Cc2ccccn2)=N\Nc2ccccc2)c(O)cc1O,25.1µM,i,i,i,i
CNC(=O)N1c2ccccc2NC(=O)CC1C (stereo not given),i,i,i,i,nt
Cc1ccc(C(=O)N/N=C\c2ccc(-c3ccc([N+](=O)[O-])cc3)o2)cn1,i,i,i,i,i
O=C1/C(=C\c2ccc(O)c(O)c2)SC(=S)N1Cc1ccccc1,11µM,?,i,i,i
CN(Cc1cccc(F)c1)C(=O)c1ccc(NS(=O)(=O)c2ccc3[nH]c(=O)[nH]c3c2)cc1,i,nt,i,i,nt
CNC(=S)NNC(=O)Cc1ccccc1,0.282µM,i,i,i,i
SMILES,AmpC no deterg,Giardia FBPA inh,AmpC detergent,SARS PLpro yeast,NS1 inh
COc1ccc(OCCCCN(C)Cc2ccccc2)cc1,i,?,i,i,i
Cc1onc(-c2ccccc2Cl)c1C(=O)N1CCCCC1,i,i,i,i,i
N#C/C(=C\c1cc(O)c(O)c(O)c1)C(N)=O,i,5µM,i,i,i
COc1ccc(NC(=O)Cn2cc(C(=O)C3CC3)c3ccccc32)cc1,i,i,i,i,i
COc1ccccc1NC(=O)Cn1cnc2c(oc3nc4c(cc32)CCCC4)c1=O,i,i,i,i,i
Cc1cccc2cc(C#N)c(NCc3ccccc3)nc12,i,18µM,i,i,nt
Cc1cc(NC(=O)CSCC(=O)OCC(=O)Nc2ccc(OC(F)F)cc2)no1,i,nt,i,i,nt
CCCCN(CCCC)S(=O)(=O)c1ccc(C(=O)Nc2nnc(COC)o2)cc1,i,i,i,?,i
